Compound activity as filed in PubChem BioAssay.
A selection: hits, their analogues and other compounds. The true share with any hit is near 21%.
NS1 inh – qHTS Assay for Inhibitors of Influenza NS1 Protein Function | 0.4% of 270,000 active | AID 2326, 2010 | Potency, µM (doses to about 46.1 µM), inactives show at the highest dose activity, positive = more growth; calls by dose curve; further: potency means the concentration at half of the fitted maximal effect; actives are rising curves; nearly all actives have a fitted effect of over 50% in size
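Read-out: OD600 growth recovery of NS1-expressing budding yeast. Cells grown overnight at 30C in -URA glucose medium, washed, resuspended and diluted 1:100 in 2% galactose assay medium, pH 6.0. Same strain lacking NS1 served as positive control.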
Pf growth 96h – Primary qHTS for delayed death inhibitors of the malarial parasite plastid, 96 hour incubation. P. falciparum luciferase reporter growth, 96 h. 6.9% of 320,000 active. Potency, µM (top dose mostly 28.7 µM), for the others: at the highest dose activity change, negative = inhibition, most hits filed as inhibitors; further: potency means the concentration at half of the fitted maximal effect; on the % scale 0 is the no-effect control and ±100 the full control effect
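Plates of compound plus infected erythrocytes (2% hematocrit, 0.05% parasitemia final) incubate 96 hours, 37 C, 5% CO2. Detection reagent added; reduced luminescence from the parasites' luciferase reporter flags inhibition.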
CHX counter – Cycloheximide Counterscreen for Small Molecule Inhibitors of Shiga Toxin; cell reporter, cycloheximide protein synthesis inhibition counterscreen; max response, %; 12% of 300,000 active; in the data active means max response mostly above about 13%, no sharp cut-off; inactive means mostly below about 14%; further: read at 38.3 µM for the half of the compounds with a filed dose; 0% is about no effect
Pf growth 48h – Primary qHTS for delayed death inhibitors of the malarial parasite plastid, 48 hour incubation | Potency, µM (titrated, usually from 28.7 µM), for the others: at the top dose activity change, negative = inhibition, usual class: inhibitors | AID 504832, 2011 | 5.9% of 310,000 active | P. falciparum luciferase growth in erythrocytes, 48 h; further: potency means the concentration at half of the fitted maximal effect; on the % scale 0 is the no-effect control and ±100 the full control effect
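In quantitative HTS format, infected erythrocytes bearing luciferase-reporter parasites were treated for a single generation at 37 C. Luminescence after adding detection reagent served as the growth measure.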
Shiga inhibitor – A qHTS for Small Molecule Inhibitors of Shiga Toxin; Vero cells, Shiga toxin protein synthesis inhibition reporter; inhibition, % at 38.7 µM; 9.2% of 290,000 active; AID 2315, 2010; in the data active means inhibition mostly above about 28%, no sharp cut-off; inactive means mostly below about 43%; further: 0% is about no effect
SARS PLpro yeast – qHTS of Yeast-based Assay for SARS-CoV PLP; S. cerevisiae expressing SARS-CoV PLpro, growth rescue; Potency, µM (top dose mostly 32.9 µM), for the others: at the top dose activity, positive = growth rescue, usual class: activators; 0.19% of 330,000 active; AID 485353, 2010; calls by dose curve; further: potency means the concentration at half of the fitted maximal effect; 0% is about no effect; nearly all actives have a fitted effect of over 55% in size
Active calls of the source: *; i = inactive; ? = inconclusive; . = not tested or not shown. Unless noted, the call rests on the fitted dose curve; in most records, active means well fitted inhibition curve with a large enough effect; inconclusive means small, poorly fitted or top-dose-only effect, or another doubt; inactive means no such curve, though single readings can be large or run the other way.

SMILES	NS1 inh	Pf growth 96h	CHX counter	Pf growth 48h	Shiga inhibitor	SARS PLpro yeast
COc1cccc(C(=O)NN/C(C)=C/C(=O)C(F)(F)C(F)(F)C(F)(F)F)c1	-36%	43%	25*	0%	66*	13%
CC1(C)C2CCC1(C)C(NC(=O)CCN1CCCCC1)C2 (stereo not drawn)	3%	0.093µM*	1	5%	-10	2%
CCc1cccc(C)c1NC(=O)CCCSc1nc2ccccc2s1	-22%	?	-3	?	1	-16%
CC1CCC(=NNC(=O)Cc2cccn2C)CC1 (stereo not drawn)	.	1%	-1	7%	3	0%
O=S(=O)(Nc1cc(O)cc2cccnc12)c1ccc(Br)s1	.	.	-8	.	-5	.
Cc1ccc2c(c1)cc1c(=O)[nH]ncn12	-11%	53%	8	52%	88*	2%
COc1ccc(CNCCc2cccc(F)c2)c2ccccc12	-18%	13µM*	6	?	-19	-5%
CCN1CCN(C(=O)c2ccc(N3CC4CC(C3)c3cccc(=O)n3C4)c(NC(=O)c3cc(OC)cc(OC)c3)c2)CC1 (stereo not drawn)	-10%	0%	1	?	-9	6%
CC1CCCCN1Cc1nc2ccccc2c(=O)[nH]1 (stereo not drawn)	1%	0.019µM*	17	-14%	19	-1%
Cc1cc(C)c(OCC(=O)Nc2nnc(-c3ccco3)o2)c(C)c1	.	69%	-8	138%	-11	0%
O=C(O)CCn1c(=S)n(CCC(=O)O)c2ccccc21	-40%	?	-4	0%	17	0%
Cc1ccc(C)c(C(=O)CSc2nnnn2C(C)C)c1	-13%	?	62*	57%	54*	-12%
COc1ccc(N2CCN(C3CCCN(C(=O)CSC)C3)CC2)cc1 (stereo not drawn)	-1%	0%	-4	0%	.	-2%
O=C(COc1ccc(Cl)cc1Br)N1CCN(c2ccccc2)CC1	-4%	3.7µM*	-3	-2%	-7	?
CS(=O)(=O)c1ccc(Cl)c(NC(=O)COC(=O)c2c(Cl)cccc2Cl)c1	-5%	-8%	-3	?	20	1%
COc1cc(OC)nc(Oc2ccc(N)c(C)c2)n1	1%	-1%	9	5%	-2	0%
NCCCCCc1nnc(SCC(N)=O)o1	.	45%	-8	?	-5	-2%
CC(CCN1C(N(C)C)=NC[C@@H]1C)c1ccccc1 (stereo partly drawn)	.	78%	.	?	.	-17%
COc1ccc(-n2nc([N+](=O)[O-])c(=NCc3cccnc3)n2O)cc1	-6%	?	65*	227%	26	-6%
Cc1ccc(N2C(=O)C3C4CC(=O)C(c5ccccc54)C3C2=O)cc1C (stereo not drawn)	5%	434%	5	11%	-3	-8%
CC(=O)c1ccc(S(=O)(=O)N2CCCC2)cc1	8%	.	43*	7%	82*	3%
CC[C@@H]1Cn2c(c3nc(-c4cc(Cl)cc(Cl)c4Cl)nc-3n(C)c2=O)N1	.	.	-5	.	-7	.
CC1(C)CC(O)C(C)(C)N1O (stereo not drawn)	1%	13µM*	-2	80%	-15	5%
CCOc1c(Cl)cc(CNC(C)C(O)c2ccccc2)cc1OC (stereo not drawn)	-4%	22%	1	1.5µM*	-5	2%
O=C(NCc1cccs1)c1cnc(Cl)c(Cl)c1	.	9%	30*	10%	45*	1%
Cc1ccnc(NC(=O)CCC(=O)c2cccs2)c1	.	30%	.	16%	.	-4%
Nc1ncnc2c1nc(Br)n2C1O[C@H]2COP(=O)(O)O[C@@H]2C1O (stereo partly drawn)	4%	.	.	.	.	.
CN(Cc1cn(C)nc1-c1cccc(Cl)c1)CC1CCCCO1 (stereo not drawn)	2%	10µM*	-2	6%	-19	1%
CCOC(=O)c1cc(S(=O)(=O)N2CCC(C)CC2)cn1C	-1%	16%	-2	17%	-14	1%
